Screens as filed in PubChem BioAssay.
Vif-A3G inh: inhibitors of Vif-APOBEC3G interaction; Q9HC16; HeLa A3G-eYFP + Vif (tagged APOBEC3G with the HIV-1 protein that degrades it), YFP fluorescence, overnight; Potency, µM (top dose mostly 46.1 µM), for inactives: top-dose activity, negative = active, most hits filed as inhibitors; actives 0.076% (n = 410,000); also: potency is read from the fitted curve at half-maximal effect; % is scaled to controls: 0 for no effect and ±100 for the full control effect; nearly all actives have a fitted effect of over 60% in size
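Read-out is eYFP fluorescence (Ex 488/Em 500-530) from Vif-expressing HeLa A3G-eYFP cells; more signal means A3G escaped Vif-mediated degradation. Cells plated overnight, compound pinned in, incubated overnight at 37 deg C.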
TRPML1 inh: blocks the human TRPML1 channel | Q9GZU1 | TRPML1-inducible cells, Ca2+ dye fluorescence, FDSS; stronger effect = lower value; inhibition of EC80 agonist-evoked calcium signal | activity change, negative = inhibition, % (concentration not given with the values) | actives 0.02% (n = 390,000) | AID 624415; in the data active = activity change below about -50%; inconclusive = between about -30% and that limit;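 also: stimulus is agonist 54-4 at its EC80 concentration; % is scaled to controls: 0 for no effect and ±100 for the full control effect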
Target sequence (Q9GZU1 whole entry, looked up): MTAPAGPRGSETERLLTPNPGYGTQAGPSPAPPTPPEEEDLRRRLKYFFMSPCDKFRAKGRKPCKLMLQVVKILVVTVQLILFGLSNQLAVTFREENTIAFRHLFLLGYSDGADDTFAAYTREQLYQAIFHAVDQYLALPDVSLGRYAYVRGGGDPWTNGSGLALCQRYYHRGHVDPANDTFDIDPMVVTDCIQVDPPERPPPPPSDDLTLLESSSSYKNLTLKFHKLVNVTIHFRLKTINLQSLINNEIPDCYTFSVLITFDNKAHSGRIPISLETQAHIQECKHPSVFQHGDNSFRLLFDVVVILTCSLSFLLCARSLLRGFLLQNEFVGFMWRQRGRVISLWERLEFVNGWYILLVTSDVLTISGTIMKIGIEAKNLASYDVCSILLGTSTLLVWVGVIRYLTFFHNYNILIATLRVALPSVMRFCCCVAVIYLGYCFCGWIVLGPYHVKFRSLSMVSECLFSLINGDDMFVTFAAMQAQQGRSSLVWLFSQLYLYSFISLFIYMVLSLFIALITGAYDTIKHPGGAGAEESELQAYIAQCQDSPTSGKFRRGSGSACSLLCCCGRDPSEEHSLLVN
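Calcium fluorescence in TRPML1-DL cells induced overnight with Tet: a 110 s read after compound pin addition, then a 110 s antagonist read after challenge with 54-4 at 4 uM final (EC80).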
TRPML1 ag: human mucolipin-1 channel agonism; TRPML1-expressing cells, Ca2+ dye fluorescence, FDSS; actives 0.12% (n = 410,000); AID 624414; activation, % (no concentration beside the values); Q9GZU1; in the data active = activation above about 50%; inconclusive = mostly about 30% to 49%; also: 0% is about no effect
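Tet-induced TRPML1-DL cells, 1,500 per well, cultured overnight, were loaded with a no-wash Ca2+ dye for 45–90 min. Calcium fluorescence was recorded on the FDSS for 110 s after compound addition, before the EC80 agonist (4 uM 54-4) was added.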
Vif-APOBEC3F blk: Vif-A3F binding inhibition | AID 602313 | actives 0.2% (n = 390,000) | HeLa A3F-eYFP + Vif (tagged APOBEC3F with the HIV-1 protein that degrades it), YFP fluorescence increase | Potency, µM (top dose mostly 46.1 µM), for inactives: top-dose activity, negative = active; also: potency is read from the fitted curve at half-maximal effect; % of control where 0% means no effect; nearly all actives have a fitted effect of over 65% in size
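HeLa cells stably expressing Vif plus C-terminally eYFP-tagged A3F were seeded, incubated overnight at 37 deg C, dosed with compound, incubated overnight again at 37 deg C. Yellow fluorescence (Ex 488/Em 500-530) reported blocked Vif-mediated A3F-eYFP degradation.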
PINK1 expr mod: PINK1 expression modulation; PINK1 immunofluorescence, high-content cytometry, 24 h; Potency, µM (titrated, usually from 76.6 µM), for inactives: top-dose activation (PINK1 increase), actives largely listed as activators; actives 0.2% (n = 410,000); active = well fitted activation curve with a large enough effect; inconclusive = small, poorly fitted or top-dose-only effect; cell line not stated here; also: potency is read from the fitted curve at half-maximal effect; % of control where 0% means no effect; nearly all actives have a fitted effect of over 65% in size
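Compound titrations (5 concentrations, 24 h) on a stable cell line; DMSO and CCCP controls. Endpoint: fixed-cell PINK1 immunofluorescence with mitochondrial, cell and nuclear markers, scanned by microplate cytometer.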
Numbers without * were called inactive; ? = inconclusive; . = no result given; [ ] = remark or other dose. A selection: hits, their analogues and other compounds. The true share with any hit is near 0.52%. Unless noted, calls follow the shape of the dose curve; as a rule, active = well fitted curve in the direction sought with a large enough effect; inconclusive = small, poorly fitted or top-dose-only effect, or another doubt; inactive = no such curve, though single readings can be large; an effect the other way counts as inactive or inconclusive.

SMILES | Vif-A3G inh | TRPML1 inh | TRPML1 ag | Vif-APOBEC3F blk | PINK1 expr mod
O=C1c2cccc3c(N4CCCCC4)ccc(c23)C(=O)N1CCO | ? | -13 | ? | ? | 1%
Cn1c(/C=C/c2ccccc2)nc2ccccc2c1=O | -10% | 0 | -2 | 4% | 2%
CCC1CCC(NC(=O)Nc2cccc(OC)c2)CC1 (centres undefined) | -1% | -4 | -1 | 5% | 1%
Cc1cccc(Nc2nnc(SC/C(O)=C(\C#N)c3nc4ccccc4[nH]3)s2)c1 | -27% | -12 | 1 | 22µM* | 1%
COc1ccccc1-c1cc2c(c(OC)c1)OCCN(CCC(C)c1ccc(C)o1)C2 (centres undefined) | . | . | . | . | 1%
CNc1nc(NCc2ccco2)c2ccccc2n1 | -3% | . | 70* | . | 2%
COc1ccc2oc(=Nc3ccccc3)c(-c3nc4ccccc4[nH]3)cc2c1 | -28% | 52 | 0 | 11µM* | -1%
O=C1OCCC1=COCCCCCCOC=C1CCOC1=O | 0% | 10 | 0 | -18% | -1%
O=S(=O)(Nc1nc2ccccc2nc1Nc1cccc(S(=O)(=O)N2CCCCC2)c1)c1ccccc1 | ? | 34 | 1 | 10µM* | 25µM*
CC(=O)c1cccc(NC(=O)/C=C/c2ccc([N+](=O)[O-])s2)c1 | ? | -7 | 0 | ? | 18%
CC(C)(C)Cc1c(-c2ccc(C#N)cc2)nc2c(Cl)cc(C(F)(F)F)cn12 | -4% | -15 | 72* | . | 35µM*
Cc1ccccc1NC(=O)/C=C/c1ccc([N+](=O)[O-])s1 | 6.3µM* | 37 | 0 | 10µM* | 4%
COc1ccc(C(=O)NCC(=O)OCC(=O)c2ccc3ccccc3c2)cc1 | 0% | . | 0 | . | 0%
O=c1oc2cc(O)ccc2cc1S(=O)(=O)c1ccccc1 | 1% | -10 | -1 | 7% | 0%
Nc1c(C(=O)N/N=C/c2ccc(F)cc2)oc2nc(-c3ccccc3)cc(-c3ccco3)c12 | ? | -17 | 0 | ? | ?
COc1cc(/C=C2\C(=N)N3N=C(S(C)(=O)=O)SC3=NC2=O)ccc1OC(=O)c1ccco1 | -1% | 19 | 1 | 7.1µM* | 1%
C/C(CC(=O)Nc1ccccn1)=N\NC(=O)c1ccc2ccccc2c1 | -6% | -25 | 2 | 4% | 17%
Cc1ccc2cc3c(N)c(C(=O)Nc4c(C)[nH]c(=O)[nH]c4=O)sc3nc2c1 | ? | -5 | 1 | ? | 32µM*
Cc1ccc(/C=C(\C#N)C(=O)Nc2cccc(Br)c2)o1 | . | 11 | 0 | . | 1%
Clc1ccc2nc3c4ccccc4cnn3c2c1 | -2% | -5 | 0 | -4% | 1%
O=S1(=O)Nc2c(ccc3cccnc23)-c2ccccc21 | 7.1µM* | 8 | 1 | -1% | -8%[38.3 µM]
COC(=O)c1ccc(NC(=O)CC2C(=O)N(c3cccc(OC)c3)C(=O)N2Cc2cccc(OC)c2)cc1 (centres undefined) | 0% | 10 | 0 | 2% | 1%
COc1ccc(C(=O)/C=C2\Sc3ccccc3N2C)cc1 | -2% | -26 | 0 | -1% | 2%
CN(C)c1ccc(/C=C(/C#N)C(=O)NCc2ccccc2)o1 | ? | 3 | 20 | 10µM* | ?
CN1/C(=C\C(=O)C[n+]2ccc3ccccc3c2)C(C)(C)c2ccccc21 | 1% | -19 | 0 | ? | 45µM*
SMILES | Vif-A3G inh | TRPML1 inh | TRPML1 ag | Vif-APOBEC3F blk | PINK1 expr mod
COCCN1C(=O)/C(=C/c2ccc(N3CCCC3)cc2)SC1=S | ? | -11 | 60* | ? | ?
CCOc1ccc(-c2cc(C(F)(F)F)c(C#N)c(SCC(=O)Nc3ccccc3)n2)cc1 | 13µM* | 1 | 7 | ? | 0%
N#Cc1c(C(F)(F)F)cc(-c2ccccc2)nc1SCc1nc(N)nc(N2CCOCC2)n1 | ? | 7 | 12 | 11µM* | 6%
O=C(COC(=O)c1cccnc1Cl)Nc1ccccc1OC(F)F | 0% | -5 | 0 | 10µM* | 2%
COC(=O)c1cccc(S(=O)(=O)N(Cc2ccco2)Cc2cc3ccc(OC)cc3[nH]c2=O)c1 | -1% | -7 | 1 | 0% | 14µM*
CC1Cc2ccccc2N1C(=O)CSc1ccccc1 (centres undefined) | 2% | 29 | 1 | -3% | -4%[38.3 µM]
CCOc1cc(/C=C2\C(=N)N3N=C(S(=O)(=O)CC)SC3=NC2=O)ccc1OC(=O)c1ccco1 | 0% | 14 | 1 | ? | -1%
O=c1cc(C(F)(F)F)[nH]c2ccc(OC(F)(F)F)cc12 | 0% | -15 | 1 | -2% | 35µM*
CCOc1ccc(Nc2c(S(=O)(=O)c3ccc(C)cc3)cnc3ccccc23)cc1 | -3% | -22 | 0 | -7% | 2%
CN(C)CCC1(C2=CCCC2)CC/C(=C/c2ccc(Cl)cc2)C1=O (centres undefined) | -15% | 56 | 1 | 9% | -2%
N=C1/C(=C\c2coc3ccccc3c2=O)C(=O)N=C2SC(c3ccncc3)=NN12 | ? | -14 | 112* | 25µM* | 2%
COc1ccc(CN(CC(=O)NC2CCCC2)C(=O)CCC(=O)Nc2nc(C)cs2)cc1 | 2% | -12 | 0 | -4% | 2%
COc1ccc(Cl)cc1NC(=O)C(C)n1nnc2sc3c(c2c1=O)CCCC3 (centres undefined) | . | 3 | 1 | . | 1%
Nc1cc(Nc2ccccc2)c2nonc2c1[N+](=O)[O-] | ? | 4 | 0 | ? | 45µM*
COC(=O)c1ccc2nc(-c3ccc(Cl)cc3)c(Cc3ccsc3)n2c1 | . | . | 0 | . | 1%
CCOC(=O)c1cc(-c2ccccc2)n(CCCC(=O)Nc2ccc(CC)cc2)c1C | 2% | 2 | 3 | -4% | 0%
Cc1ccc(SC2=C(Sc3ccc(C)cc3)C(=O)c3ccccc3C2=O)cc1 | -10% | 2 | 0 | 8.9µM* | ?
CN1CC=C2C(C#N)=C(N)C(C#N)(C#N)[C@H](c3cccc(Cl)c3)C2C1 (some centres undefined) | 0% | -18 | 0 | ? | 11µM*
Cc1cc(C)nc(/N=C(\N)Nc2ccc(C(C)C)cc2)n1 | 0% | 2 | 13 | -6% | 40µM*
CC(=O)c1ccc(S(=O)(=O)N(C)CCCC(=O)NCc2ccc3c(c2)OCO3)cc1 | 0% | 8 | 0 | 4% | 1%
O=S(=O)(NCc1ccccc1Cl)c1cccs1 | -4% | -6 | 0 | -6% | -1%
